Assay outcomes: PubChem BioAssay, National Center for Advancing Translational Sciences (NCATS)
BAZ2B block = blocks human BAZ2B; AlphaScreen BAZ2B-H3K14Ac peptide displacement; 360,000 compounds, 4.4% hits; Potency, µM (highest dose often 114 µM), inactives show top-dose activity change, negative = inhibition, hits mostly inhibitors; note: % is set by controls: 0 for no effect and ±100 for the full control effect; nearly all actives have a fitted effect of over 60% in size
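Inhibition is scored as reduced AlphaScreen emission. The BAZ2B/b-H3(5-23)K14Ac complex (50 nM each) in PBS pH 7.4, 0.01% Tween-20 meets compound (up to 110 uM) for 30 min at RT before bead addition.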
JMJD2A Tudor inh = JMJD2A Tudor domain (human) inhibition. 390,000 compounds, 4.4% hits. AlphaScreen JMJD2A-Tudor / H3K4me3 peptide binding. O75164. Potency, µM (series often up to 114 µM), for the others: top-dose activity change, negative = inhibition, most hits filed as inhibitors; note: % is set by controls: 0 for no effect and ±100 for the full control effect; nearly all actives have a fitted effect of over 50% in size
G9a inh = G9a (human) methyltransferase inhibition. 350,000 compounds, 8.8% hits. Potency, µM (doses to about 102 µM), for the others: at the top dose activity, negative = inhibition, most hits filed as inhibitors. Q96KQ7. G9a H3K9 monomethylation, AlphaScreen, 2 h; note: % is set by controls: 0 for no effect and ±100 for the full control effect; nearly all actives have a fitted effect of over 75% in size
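G9a (20 nM) preincubated 15 min RT with compounds, then 500 nM biotinylated H3K9 peptide and 20 uM SAM added; 2 h RT reaction. Monomethyl-H3K9 product detected by AlphaScreen with anti-H3K9me1 antibody, streptavidin donor and anti-rabbit IgG acceptor beads.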
Sfp inh = blocks B. subtilis Sfp PPTase activity; Q9F4F7; Biochemical Sfp PPTase activity, qHTS; Potency, µM, without a hit: largest response in the series, negative = inhibition, hits mostly inhibitors; 310,000 compounds, 3.5% hits; AID 1490;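 note: the enzyme is Sfp with the accession as filed and its product quenches rhodamine fluorescence; 0% = enzyme reaction without inhibitor and -100% = no enzyme wells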
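Compounds were incubated with enzyme (final 15 nM) for 15 min at room temperature before substrate addition started the reaction. Fluorescence at 525 nm excitation, 598 nm emission was recorded immediately and after 30 minutes.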
HP1b chromo inh = inhibitors of HP1-beta chromodomain binding to methylated histone tails | P83916 | AlphaScreen HP1-beta / biotin-H3K9me3 peptide binding | Potency, µM (series often up to 114 µM), without a hit: at the highest dose activity change, negative = inhibition, hits mostly inhibitors | 390,000 compounds, 0.56% hits | AID 540317; note: nearly all actives have a fitted effect of over 70% in size
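AlphaScreen: HP1-beta (50 nM) preformed 30 min with biotin-H3(1-18)K9me3 peptide (50 nM) in PBS pH 7.4, 0.01% Tween-20. Compound added for 30 min at RT, then streptavidin donor/nickel chelate acceptor beads (10 ug/mL) for 30 min.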
L3MBTL1 block = L3MBTL1 (human) inhibition; 230,000 compounds, 0.66% hits; AlphaScreen L3MBTL1–H3K9me1 peptide binding; Q9Y468; AID 485360; Potency, µM (top dose mostly 57.1 µM), inactives show at the highest dose activity, negative = inhibition, usual class: inhibitors; note: % is set by controls: 0 for no effect and ±100 for the full control effect; nearly all actives have a fitted effect of over 60% in size
Target sequence (Q9Y468 whole entry, looked up): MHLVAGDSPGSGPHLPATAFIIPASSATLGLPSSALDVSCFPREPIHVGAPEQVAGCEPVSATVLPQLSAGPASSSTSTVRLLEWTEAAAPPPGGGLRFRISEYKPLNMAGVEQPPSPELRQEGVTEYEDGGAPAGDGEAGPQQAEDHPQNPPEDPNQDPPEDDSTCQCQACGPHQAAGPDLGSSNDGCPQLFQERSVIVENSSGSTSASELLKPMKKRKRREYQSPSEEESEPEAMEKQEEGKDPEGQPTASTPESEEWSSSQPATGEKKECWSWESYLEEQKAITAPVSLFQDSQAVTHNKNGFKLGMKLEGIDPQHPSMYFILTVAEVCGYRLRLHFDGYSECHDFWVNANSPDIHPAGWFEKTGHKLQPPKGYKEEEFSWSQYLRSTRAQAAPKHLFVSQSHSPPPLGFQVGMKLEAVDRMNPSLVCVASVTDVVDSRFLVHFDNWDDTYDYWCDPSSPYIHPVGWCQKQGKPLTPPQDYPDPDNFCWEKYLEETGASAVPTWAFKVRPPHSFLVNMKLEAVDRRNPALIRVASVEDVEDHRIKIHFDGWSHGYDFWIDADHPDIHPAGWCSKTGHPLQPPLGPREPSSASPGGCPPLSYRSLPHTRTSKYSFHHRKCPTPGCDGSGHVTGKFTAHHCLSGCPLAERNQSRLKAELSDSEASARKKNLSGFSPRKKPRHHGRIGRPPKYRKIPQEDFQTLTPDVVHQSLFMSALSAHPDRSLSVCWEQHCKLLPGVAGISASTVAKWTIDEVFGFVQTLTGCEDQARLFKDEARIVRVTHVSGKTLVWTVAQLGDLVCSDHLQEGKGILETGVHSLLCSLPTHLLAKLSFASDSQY
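Displacement of a biotinylated histone H3(1-15) peptide monomethylated at Lys9 (75 nM) from L3MBTL1 (50 nM) was measured by AlphaScreen after a 30 min room-temperature compound incubation; cefsulodin titration served as intraplate control.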
Active calls of the source: *; ? = inconclusive; nt = no result given; [ ] = another dose, or the depositor's remark. Only some compounds are listed: those with a hit (about 12% of all), similar ones and a draw of the others. Calls come from the whole dose curve; as a rule, active = well fitted curve in the direction sought with a large enough effect; inconclusive = small, poorly fitted or top-dose-only effect, or another doubt; inactive = no such curve, though single readings can be large; an effect the other way counts as inactive or inconclusive. Potency is the fitted concentration of half-maximal effect.

SMILES	BAZ2B block	JMJD2A Tudor inh	G9a inh	Sfp inh	HP1b chromo inh	L3MBTL1 block
COc1cccc(CN2CCC(N(CCc3ccccc3)Cc3ccccc3)CC2)c1OC	50.1µM*	0.891µM*	8.91µM*	39.8µM*	?	-3.3%
Cc1nc(SCC(=O)NC2(C#N)CCCC2)n(CC(C)C)c1C	-1.7%	-13.6%	39.8µM*	nt	18.9%	-6.8%
CCCCN(C)CCn1c(=S)[nH]c2cc(OCC)c(OCC)cc2c1=O	-21.7%	-13.4%	11.2µM*	3.0%	58.7%	nt
CCOC(=O)C1CCN(C/C=C/c2ccccc2)CC1	?	79.4µM*	44.7µM*	-3.7%	-37.3%	-4.7%
CCS(=O)(=O)Nc1ccc(C2=NN(C(=O)c3ccccc3)C(c3cccs3)C2)cc1 (stereo unspecified)	79.4µM*	-21.6%	28.2µM*	-5.9%	33.9%	nt
CC(C)c1ccc(C(CC(=O)O)N2Cc3ccccc3C2=O)cc1 (stereo unspecified)	-10.8%	-10.4%	-3.2%	19.3%	27.5%	nt
CC12CN3CC(=O)N4CC5(C)CN(CC(C)(C4)C5=O)C(=O)CN(C1)CC(C)(C3)C2=O	-8.3%	-22.4%	35.5µM*	6.6%	37.6%	0.6%
CCCCNC(=O)c1cccc(NC(=O)c2nsc3ccccc23)c1	0.1%	-11.4%	?	nt	13.7%[57 µM]	nt
Cc1ccc(NC(=O)c2ccncc2)cc1S(=O)(=O)N(C)C	10.7%	-6.2%	50.1µM*	15.2%	33.1%	?
O=[N+]([O-])c1cccnc1Sc1ccc(Br)cc1	nt	56.2µM*	nt	nt	?	nt
Oc1ccc(N=Nc2ccc3c(c2)OCCO3)c2ncccc12	?	?	11.2µM*	1.1%	-28.9%	?
Cn1c(SCc2cccc(Br)c2)nc2c1c(=O)[nH]c(=O)n2C	-0.4%	-13.3%	12.0%	8.3%	38.7%	-0.2%
COc1ccc(C(=O)CSc2n[nH]c(-c3ccco3)n2)cc1	-2.6%	-12.0%	?	?	13.7%	-0.2%
CCCCN(CC)Cc1ccc(CNC(=S)Nc2ccc(C)cc2Cl)o1	3.9%	-33.6%	35.5µM*	-13.2%	3.1%	nt
COC(=O)C1=C(C)N(Cc2ccccc2)[C@]23O[C@](C(=O)OC)(C(=O)N2C1c1ccccc1)C(c1ccccc1)C3C(=O)c1ccccc1 (stereo partly specified)	nt	nt	nt	19.6%	nt	nt
Cc1cccc(C=Nc2ccc3c(c2)oc2ccccc23)c1O	?	-20.6%	-36.9%[59 µM]	?	5.3%	-11.0%
CC(C)CC(=O)N1CCC(N(CCc2ccccc2)Cc2ccccc2)CC1	50.1µM*	28.2µM*	22.4µM*	?	?	2.0%
COc1ccc(-c2nc(CN3CCC(C(=O)NCCCOC(C)C)CC3)c(C)o2)cc1OC	-7.9%	-18.5%	8.91µM*	nt	26.6%	nt
COCC(C)n1c(COc2ccccc2F)nnc1SCC(=O)Nc1oc(C)c2c(C)n[nH]c(=O)c12 (stereo unspecified)	-18.2%	-11.7%	10µM*	nt	42.9%	7.0%
CC(C)(NO)/C(=N\O)c1ccccc1	39.8µM*	12.6µM*	10µM*	-6.7%	70.8µM*	5.3%
CC(=O)c1ccccc1NS(=O)(=O)c1cccc2nonc12	-13.5%	-5.7%	-5.1%	6.7%	24.4%	nt
CCOC(=O)C1CCN(C(=O)/C(C)=C\c2ccccc2)CC1	-32.0%	4.1%	-8.1%	16.1%	77.0%	-2.4%[11.4 µM]
Nc1n[nH]c(C2CCCCC2)n1	-15.0%	-7.5%	10.9%	5.6%	36.8%	-5.1%
O=C(NCC(c1cccnc1)N1CCN(Cc2ccccc2)CC1)C(=O)Nc1cccc(Cl)c1 (stereo unspecified)	0.1%	-18.8%	3.0%[59 µM]	nt	29.2%	nt
CCC(C)(C)NC(=O)CCn1c(-c2ccccc2)cc(C(C)=O)c1C	50.1µM*	-16.6%	-22.2%	-3.7%	6.4%	nt
SMILES	BAZ2B block	JMJD2A Tudor inh	G9a inh	Sfp inh	HP1b chromo inh	L3MBTL1 block
COc1ccc(C(=O)CNc2ccccc2Br)cc1	37.2%	54.2%	7.6%	-8.1%	160.6%	nt
CC(=O)Nc1ccc(CCCCc2ccc(NC(C)=O)cc2)cc1	nt	0.7%	nt	nt	33.7%[57 µM]	nt
Cc1cc(Cn2ccnc2)c(C)c([N+](=O)[O-])c1Cn1ccnc1	79.4µM*	-9.4%	11.5%	9.0%	31.0%	nt
CCN1CCN(CC(=O)Nc2cc(F)ccc2C)CC1	10.8%	-3.8%[11.4 µM]	-12.9%	13.1%	11.1%	nt
CC(=O)Nc1cccc(/C(C)=N/Nc2ccc(S(=O)(=O)Nc3ccccc3C(=O)O)cc2[N+](=O)[O-])c1	nt	35.5µM*	nt	nt	?	nt
Cc1ccc(N(CC(=O)NCCSc2ccccn2)S(C)(=O)=O)cc1	-2.1%	-7.9%	28.2µM*	-6.6%	32.8%	-2.6%
CC(C)C[C@@H](CC(=O)N[C@H](CC(=O)N[C@@H]1CCCC[C@H]1C(=O)N[C@H](CC(=O)N[C@@H](CCC(=O)O)CC(=O)O)Cc1c[nH]c2ccccc12)C(C)C)NC(=O)[C@@H]1CCCC[C@H]1N	nt	nt	nt	7.1%	nt	nt
COc1ccccc1-c1nc2c(c(SCC(=O)Nc3ccccc3F)n1)Cc1c(CO)cnc(C)c1O2	-17.4%	-14.3%	-42.6%[59 µM]	nt	36.0%	nt
Cc1ccc(S(=O)(=O)N2CCN(C(=O)C3CSC4(C)CCC(=O)N34)CC2)cc1C (stereo unspecified)	8.5%	-11.0%	6.5%	nt	27.0%	-4.4%
CN=c1scc(C)n1/N=C/c1ccc(O)cc1	?	-25.3%	?	-4.8%	-0.9%	nt
Cc1ccccc1NCCC(=O)Nc1ccc(Cl)cc1	?	?	-24.1%	-1.0%	-12.8%	nt
N[C@@H](Cc1ccccc1)C(=O)O	nt	nt	-33.5%[12.7 µM]	24.5%	nt	nt
CCOC(=O)Cc1csc(NC(=O)c2ccc(C)o2)n1	-13.0%	-24.7%	?	2.4%	2.3%	4.4%
CC1CC(C)(C)NC(=S)N1CCC(=O)NCc1ccc(Cl)cc1 (stereo unspecified)	-10.7%	-6.9%	4.1%	14.5%	22.1%	-26.8%
CCCNc1[nH]c(=O)n(C)c(=O)c1N=O	-38.4%[57.1 µM]	50.1µM*	39.8µM*	8.4%	-0.3%	1.6%
O=C(CC(Nc1cccc(Cl)c1Cl)C(=O)OCC(=O)c1cccs1)c1ccccc1 (stereo unspecified)	6.7%	-9.0%	14.4%[59 µM]	56.2µM*	31.2%	-0.1%
O=C(N/N=C1\C(=O)c2cccc3cccc1c23)c1ccc(O)cc1	-34.1%	-32.1%	-24.3%	-11.6%	21.8%	-9.8%[11.4 µM]
CCN1CCN(CC(=O)N/N=C/c2ccc(F)cc2F)CC1	50.1µM*	2.82µM*	2.82µM*	-27.8%	?	6.2%
